HCMV antiviral: qHTS Assay for inhibitors of the human cytomegalovirus (HCMV) | HFF cells, HCMV-luciferase reporter, 72 h; hits give low values | activity change, negative = inhibition, % at 57.5 µM | 4.5% of 410,000 active; in the data active = activity change below about -60%; inconclusive = no clear call, values can overlap the other calls; inactive = above about -39%
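Two compound doses tested in HFFs infected with HCMV-luciferase, MOI 1 PFU/cell, 72 h at 37C. Lysate luminescence read with OneGlo; data normalized against buffer-only and 10uM Salinomycin inhibitor controls.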
MARV entry inh: qHTS for inhibitors of binding or entry into cells for Marburg Virus. Potency, µM (series often up to 37.8 µM), inactives show top-dose activity change, negative = inhibition, hits mostly inhibitors. Marburg virus pseudotyped entry inhibition, cell reporter. AID 540276, 2011. 1.8% of 300,000 active; calls by dose curve; tested in HEK293 cells; note: potency is the fitted concentration of half-maximal effect
Lassa entry inh: qHTS for Inhibitors of binding or entry into cells for Lassa Virus; 1.2% of 300,000 active; Lassa virus pseudotype entry inhibition, cell reporter; Potency, µM (titrated, usually from 37.9 µM), inactives show at the highest dose activity change, negative = inhibition, actives largely listed as inhibitors; calls by dose curve; tested in HEK293 cells; note: potency is the fitted concentration of half-maximal effect; nearly all actives have a fitted effect of over 50% in size
FMDV antiviral: High Throughput Screening for Foot and Mouth Disease Virus Antivirals; FMDV antiviral cell-based qHTS; Potency, µM (titrated, usually from 57.9 µM), for inactives: at the top dose activity change, negative = inhibition, most hits filed as inhibitors; 1.2% of 410,000 active; AID 1159524, 2015; calls by dose curve; tested in HEK293T cells; note: read-out not given here; potency is the fitted concentration of half-maximal effect; nearly all actives have a fitted effect of over 45% in size
VACV mCherry inh: qHTS for Stage-Specific Inhibitors of Vaccinia Orthopoxvirus: mCherry Reporter Primary qHTS; Potency, µM (highest dose often 36.5 µM), for inactives: at the highest dose activity change, negative = inhibition, actives largely listed as inhibitors; Vaccinia virus mCherry reporter infection, fluorescence; AID 720579, 2013; 0.63% of 310,000 active; calls by dose curve; tested in A549 cells; note: potency is the fitted concentration of half-maximal effect; nearly all actives have a fitted effect of over 35% in size
VACV Venus inh: qHTS for Stage-Specific Inhibitors of Vaccinia Orthopoxvirus: Venus Reporter Primary qHTS | 0.46% of 330,000 active | AID 720580, 2013 | Potency, µM (series often up to 36.5 µM), inactives show at the highest dose activity change, negative = inhibition, actives largely listed as inhibitors | Vaccinia virus Venus reporter expression, fluorescence; calls by dose curve; tested in A549 cells; note: potency is the fitted concentration of half-maximal effect; nearly all actives have a fitted effect of over 30% in size
* = called active by the depositor; i = inactive; ? = inconclusive; . = no result given; [ ] = another dose, or the depositor's remark. Hits are enriched below; roughly 6.5% of the tested compounds scored in any of these assays. % is set by controls: 0 for no effect and ±100 for the full control effect.

SMILES | HCMV antiviral | MARV entry inh | Lassa entry inh | FMDV antiviral | VACV mCherry inh | VACV Venus inh
CCSc1nsc(NC(=O)Nc2ccccc2Cl)n1 | 29.0 | ? | -22.7%[46.1 µM] | 2.6% | ? | -19.9%
O=C(Nc1ccc(Cl)cc1)c1ccc(-n2cnnc2)cc1 | 6.3 | . | 10.2%[46.1 µM] | -12.3% | 8.9% | -4.2%
Cc1ccc(Oc2ccccc2NC(=O)CN2C(=O)NC3(CCCC3)C2=O)cc1 | -105.9* | . | . | -0.1% | . | .
Cc1ncc2c(c1CNC(=O)c1ccc3c(c1)OCO3)CCN(C(=O)/C=C/c1ccc(Cl)cc1)C2 | . | . | . | -10.9% | -2.9% | 15.1%
COC(=O)C1(C)C2CC(C)C(c3ccccc32)N1C(=O)C(F)(F)F (stereo unspecified) | . | -9.1%[14.2 µM] | ? | . | . | .
CN(C)CCCCCCNc1nccc(N2CCN(C)CC2)n1 | . | . | . | . | -17.4% | -17.6%
CCOC(=O)c1cc(OC(=O)c2cc(OC)cc(OC)c2)n(-c2ccccc2)n1 | -12.4 | 17.5%[46.1 µM] | 3.0%[46.1 µM] | 2.1% | 3.1% | -1.6%
COc1ccc(NC(NC(=O)c2ccc(OC)cc2)C(Cl)(Cl)Cl)cc1 (stereo unspecified) | -27.2 | ? | ? | -26.6% | -23.8% | -17.6%
Cc1ccc(C(=O)Nc2ccc(C)c(S(=O)(=O)Nc3ccccc3Cl)c2)s1 | ? | -28.7% | 5.17µM* | -29.7% | -24.4% | -26.1%
Cc1cccc(C(=O)N2CCc3cc(CNC(=O)c4ccco4)ccc32)c1 | -38.3 | . | 20.4%[46.1 µM] | 28.2µM* | -12.7% | -23.1%
CCOC(=O)c1oc2cc(O)c(CC)cc2c(=O)c1-c1ccc2c(c1)OCCO2 | -17.1 | . | . | -18.6% | i | -9.4%
CCOc1ccc(C(=O)Nc2nc(C)cc(C)n2)cc1[N+](=O)[O-] | 1.9 | 11.2% | 11.0% | -9.6% | -0.9% | -7.6%
CCN(CC)S(=O)(=O)c1ccc(N2CCOCC2)c(NC(=O)c2ccc(F)cc2)c1 | -15.5 | 23.8%[46.1 µM] | -19.5% | -1.2% | -13.7% | -10.4%
CC12CCC(O)CC1CCC1C2CCC2(C)C(C3=CC(=O)OC3)CCC12O (stereo unspecified) | -98.7* | 0.282µM* | 0.447µM* | ? | ? | 0.891µM*
CSc1nn(Cc2ccc(F)cc2)c(N)c1S(=O)(=O)c1ccc(Cl)cc1 | ? | . | ? | -13.7% | -26.3% | -13.7%
Cc1ccc2oc(=O)c3cc(C(=O)N4CCN(c5ccccc5F)CC4)sc3c2c1 | -1.1 | -5.3%[46.1 µM] | -5.7%[46.1 µM] | -3.2% | 5.1% | -1.1%
CNC(=O)c1cc(-c2cccs2)on1 | . | . | . | . | -26.5% | ?
COc1ccc(C2CC(c3cccc(F)c3)=NN2c2ccc(S(N)(=O)=O)cc2)cc1 (stereo unspecified) | 4.2 | -0.1% | . | ? | ? | -28.7%
C=CC(=O)Nc1cccc(Oc2ncnc3[nH]cc(-c4cnc5ccccc5c4)c23)c1 | 16.2 | . | . | -20.1% | ? | 11.2µM*
CCc1cc(C(=O)N/N=C/c2ccc(O)cc2O)c2ccccc2n1 | 29.4 | ? | ? | 6.2% | 1.12µM* | -22.9%
CCCOc1cccc([C@H]2/C(=C(/O)c3ccc(F)cc3)C(=O)C(=O)N2CCN(C)C)c1 | . | -1.1%[46.1 µM] | . | . | . | .
Cc1cccc(C)c1-c1ccc(CN2C(CC(C)C)C(=O)N(Cc3cn(CC4CCCCC4)nn3)CCS2(=O)=O)cc1 (stereo unspecified) | -100.3* | . | . | -22.9% | ? | -9.1%
CN(C)CCNC(=O)c1ccc(-n2c(-c3ccccc3)cc3c2CCCCC3)cc1 | ? | . | -9.7%[46.1 µM] | 1.2% | i | -22.9%
O=C(Nc1ccccn1)c1ccc(S(=O)(=O)c2ccc(Cl)cc2)cc1 | -63.6* | -3.8%[46.1 µM] | ? | 0.0% | -14.6% | -17.1%
COCCSc1ccccc1C(=O)Nc1ccc(Cl)cn1 | -68.5* | 23.6% | 8.6% | -22.9% | -13.1% | -2.9%
SMILES | HCMV antiviral | MARV entry inh | Lassa entry inh | FMDV antiviral | VACV mCherry inh | VACV Venus inh
CCc1ccccc1NC(=O)CNC(=O)c1n[nH]c(=O)c2ccccc12 | 4.0 | . | . | 25.1µM* | . | .
Cc1cc2ccccn2c1C(=O)c1cccc([N+](=O)[O-])c1 | ? | ? | ? | ? | -15.1% | -11.2%
CCSc1nc(-c2ccc(OC)cc2)cc(-c2ccccc2)c1C#N | 17.6 | -0.6% | -5.7% | -28.1% | . | .
c1ccc2ncccc2c1 | . | . | . | -19.5% | 3.7% | -7.9%
O=C(Nc1ccc(N2CCOCC2)cc1)c1cnccn1 | ? | ? | 2.24µM* | -58.9% | 14.5% | -5.1%
CCOC(=O)c1csc(N)c1-c1ccc([N+](=O)[O-])cc1 | -71.5* | . | . | -16.1% | . | .
S=C(NCCc1ccc(Cl)cc1)NC1CCCC1 | -69.4* | . | . | 50.2% | . | .
O=[N+]([O-])c1ccccc1/C=C/c1ccnc2ccccc12 | . | . | . | . | -3.8% | -22.5%
O=C(Nc1nc(-c2ccc(S(=O)(=O)N3CCOCC3)cc2)cs1)c1ccccc1 | -91.5* | 3.98µM* | ? | 14.1µM* | -21.2% | -20.7%
COc1cc(/C=C/C(=O)OCC(=O)N2CC3(C)CC2CC(C)(C)C3)ccc1O (stereo unspecified) | -73.3* | -36.9% | ? | ? | i | -23.3%
NC(=O)[C@@H]1CCCN1C(=O)CC1(c2cccc(F)c2)CC(=O)N(C2CCCC2)C1=O (stereo partly specified) | . | . | . | -13.7% | -3.6% | 2.2%
Cc1ccc(C(=O)CSc2cc(C)nc(SCC(=O)c3ccccc3)n2)cc1 | -15.4 | ? | ? | ? | . | -24.6%
CCn1cc(C(=O)NCCCN2CCCC(C)C2)c(=O)c2cc(S(=O)(=O)N3CCc4ccccc4C3)ccc21 (stereo unspecified) | -73.7* | ? | ? | -15.9% | -18.7% | ?
CC(C)(C)c1ccc(/C=N/Nc2ccc(C(=O)O)cc2)cc1 | -76.0* | 3.66µM* | 2µM* | 7.08µM* | ? | ?
Cc1cc(C)c2nc(-c3ccccn3)cc(C(=O)NCc3ccc(S(N)(=O)=O)cc3)c2c1 | -18.4 | 11.2µM* | ? | -18.8% | -4.4% | -14.6%
